Consider six molecules from ChEMBL document CHEMBL1961873, “Compounds: GSK PKIS; Assays: Nanosyn kinase panel” (2012).

Structures are written as SMILES.

The term inhibition denotes the relative decrease from the control value, in per cent.

The target in experiment [1] is Serine/threonine-protein kinase MRCK alpha (Homo sapiens) (UniProt Q5VT25). The following applies: at 0.1 µM.
Experiment [2] shares this target. The following applies: at 1 µM.
In experiment [3] the target is Serine/threonine-protein kinase MRCK beta (Homo sapiens) (UniProt Q9Y5S2). The following applies: at 0.1 µM.
Serine/threonine-protein kinase MRCK beta (Homo sapiens), sequence (Q9Y5S2 whole entry): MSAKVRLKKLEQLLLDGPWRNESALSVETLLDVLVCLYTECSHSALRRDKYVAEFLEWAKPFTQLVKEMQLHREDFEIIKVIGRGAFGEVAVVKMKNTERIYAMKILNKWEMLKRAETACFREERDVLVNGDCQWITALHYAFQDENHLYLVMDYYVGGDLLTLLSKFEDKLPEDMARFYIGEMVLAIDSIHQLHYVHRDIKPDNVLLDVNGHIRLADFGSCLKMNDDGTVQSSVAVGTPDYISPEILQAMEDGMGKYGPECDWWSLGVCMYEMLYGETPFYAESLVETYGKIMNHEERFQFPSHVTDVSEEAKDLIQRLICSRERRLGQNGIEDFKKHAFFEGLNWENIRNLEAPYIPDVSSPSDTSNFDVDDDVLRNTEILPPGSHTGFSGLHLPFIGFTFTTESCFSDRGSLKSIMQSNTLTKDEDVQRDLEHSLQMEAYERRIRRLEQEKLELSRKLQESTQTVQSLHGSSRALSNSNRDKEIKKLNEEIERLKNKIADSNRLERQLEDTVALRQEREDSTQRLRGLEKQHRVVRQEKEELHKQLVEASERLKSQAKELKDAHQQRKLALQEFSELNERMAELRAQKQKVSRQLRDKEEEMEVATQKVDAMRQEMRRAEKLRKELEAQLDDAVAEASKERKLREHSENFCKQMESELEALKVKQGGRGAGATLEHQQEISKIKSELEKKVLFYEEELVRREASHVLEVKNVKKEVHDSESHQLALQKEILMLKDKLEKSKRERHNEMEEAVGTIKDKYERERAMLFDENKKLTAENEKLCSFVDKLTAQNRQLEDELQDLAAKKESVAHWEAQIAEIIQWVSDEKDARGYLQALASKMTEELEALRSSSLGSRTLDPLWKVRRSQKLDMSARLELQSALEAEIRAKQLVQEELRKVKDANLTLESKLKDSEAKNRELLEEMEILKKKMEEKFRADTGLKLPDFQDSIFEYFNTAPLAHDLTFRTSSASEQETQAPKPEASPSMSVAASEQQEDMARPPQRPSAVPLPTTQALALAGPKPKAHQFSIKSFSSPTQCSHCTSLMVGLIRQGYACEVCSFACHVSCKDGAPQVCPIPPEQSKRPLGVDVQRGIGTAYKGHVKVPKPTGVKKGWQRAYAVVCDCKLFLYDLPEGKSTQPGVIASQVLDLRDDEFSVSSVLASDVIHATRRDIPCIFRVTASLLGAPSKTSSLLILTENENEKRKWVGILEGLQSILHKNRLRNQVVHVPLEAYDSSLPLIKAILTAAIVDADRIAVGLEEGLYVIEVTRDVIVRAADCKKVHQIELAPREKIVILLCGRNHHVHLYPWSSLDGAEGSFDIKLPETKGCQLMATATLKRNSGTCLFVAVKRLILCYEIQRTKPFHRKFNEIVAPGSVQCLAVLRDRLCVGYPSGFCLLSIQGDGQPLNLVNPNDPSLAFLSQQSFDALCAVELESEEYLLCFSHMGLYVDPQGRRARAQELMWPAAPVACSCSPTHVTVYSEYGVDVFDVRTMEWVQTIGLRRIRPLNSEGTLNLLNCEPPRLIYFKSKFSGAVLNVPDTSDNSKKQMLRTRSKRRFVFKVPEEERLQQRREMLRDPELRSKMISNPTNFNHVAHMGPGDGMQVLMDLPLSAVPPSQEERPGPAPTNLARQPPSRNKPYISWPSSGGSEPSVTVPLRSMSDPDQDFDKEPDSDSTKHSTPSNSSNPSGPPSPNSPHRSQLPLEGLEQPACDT
Experiment [4] has the same target. The following applies: at 1 µM.
Experiment [5] concerns the target Ribosomal protein S6 kinase alpha-5 (Homo sapiens) (UniProt O75582). The following applies: at 0.1 µM.
The target is the same in experiment [6]. The following applies: at 1 µM.
For experiment [7], the target named is Ribosomal protein S6 kinase alpha-4 (Homo sapiens) (UniProt O75676). The following applies: at 0.1 µM.
Ribosomal protein S6 kinase alpha-4 (Homo sapiens), sequence (O75676 whole entry, looked up): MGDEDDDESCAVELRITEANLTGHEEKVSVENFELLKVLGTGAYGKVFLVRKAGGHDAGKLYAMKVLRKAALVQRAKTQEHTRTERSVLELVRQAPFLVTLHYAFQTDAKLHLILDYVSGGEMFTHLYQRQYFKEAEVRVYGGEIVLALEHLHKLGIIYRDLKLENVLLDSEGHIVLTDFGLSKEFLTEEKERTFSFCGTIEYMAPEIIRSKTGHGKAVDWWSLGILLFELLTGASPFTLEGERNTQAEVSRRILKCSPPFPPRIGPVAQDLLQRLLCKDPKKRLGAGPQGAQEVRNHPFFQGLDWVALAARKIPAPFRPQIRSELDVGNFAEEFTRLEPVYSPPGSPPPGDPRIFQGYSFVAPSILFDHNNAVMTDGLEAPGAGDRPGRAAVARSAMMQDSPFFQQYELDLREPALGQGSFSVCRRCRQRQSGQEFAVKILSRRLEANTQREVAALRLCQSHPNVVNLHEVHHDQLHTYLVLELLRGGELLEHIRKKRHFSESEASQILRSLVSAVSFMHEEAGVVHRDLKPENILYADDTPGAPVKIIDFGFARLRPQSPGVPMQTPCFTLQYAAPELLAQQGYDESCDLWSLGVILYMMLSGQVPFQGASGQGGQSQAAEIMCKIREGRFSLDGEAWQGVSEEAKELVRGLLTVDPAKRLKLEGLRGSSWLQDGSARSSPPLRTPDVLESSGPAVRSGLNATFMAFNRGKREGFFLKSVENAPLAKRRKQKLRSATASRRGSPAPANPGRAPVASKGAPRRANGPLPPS
Experiment [8] shares this target. The following applies: at 1 µM.
The target of experiment [9] is Ribosomal protein S6 kinase beta-1 (Homo sapiens) (UniProt P23443). The following applies: at 0.1 µM.
For experiment [10] the target is unchanged. The following applies: at 1 µM.
The target in experiment [11] is T1, 3-phosphoinositide-dependent protein kinase 1 (Homo sapiens) (UniProt O15530).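 Note: values are mean inhibition of PDK1.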
T1 sequence (whole entry): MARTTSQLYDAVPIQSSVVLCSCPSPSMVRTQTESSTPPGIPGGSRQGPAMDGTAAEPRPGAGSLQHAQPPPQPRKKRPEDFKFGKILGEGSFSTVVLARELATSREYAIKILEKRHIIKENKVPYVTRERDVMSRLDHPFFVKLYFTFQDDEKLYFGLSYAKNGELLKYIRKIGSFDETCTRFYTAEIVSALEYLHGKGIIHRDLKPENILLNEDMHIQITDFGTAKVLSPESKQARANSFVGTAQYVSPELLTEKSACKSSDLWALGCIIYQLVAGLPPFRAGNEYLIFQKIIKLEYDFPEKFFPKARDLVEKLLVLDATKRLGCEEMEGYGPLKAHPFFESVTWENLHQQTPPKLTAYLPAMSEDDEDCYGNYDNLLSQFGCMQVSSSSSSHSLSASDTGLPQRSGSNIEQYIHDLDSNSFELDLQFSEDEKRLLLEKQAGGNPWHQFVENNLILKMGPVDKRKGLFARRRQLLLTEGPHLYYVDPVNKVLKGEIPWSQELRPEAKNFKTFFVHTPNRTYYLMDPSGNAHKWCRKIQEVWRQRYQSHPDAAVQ
The following applies: at 0.1 µM.

Experiment [12] has as its target cAMP-dependent protein kinase catalytic subunit alpha (Homo sapiens) (UniProt P17612). The following applies: at 0.1 µM.
The target is the same in experiment [13]. The following applies: at 1 µM.
The target in experiment [14] is Protein kinase C alpha type (Homo sapiens) (UniProt P17252). The following applies: at 0.1 µM.
Experiment [15] shares this target. The following applies: at 1 µM.
Experiment [16] deals with Protein kinase C beta type (Homo sapiens) (UniProt P05771). The following applies: at 0.1 µM.
Protein kinase C beta type (Homo sapiens), sequence (P05771 2-671 limits assumed): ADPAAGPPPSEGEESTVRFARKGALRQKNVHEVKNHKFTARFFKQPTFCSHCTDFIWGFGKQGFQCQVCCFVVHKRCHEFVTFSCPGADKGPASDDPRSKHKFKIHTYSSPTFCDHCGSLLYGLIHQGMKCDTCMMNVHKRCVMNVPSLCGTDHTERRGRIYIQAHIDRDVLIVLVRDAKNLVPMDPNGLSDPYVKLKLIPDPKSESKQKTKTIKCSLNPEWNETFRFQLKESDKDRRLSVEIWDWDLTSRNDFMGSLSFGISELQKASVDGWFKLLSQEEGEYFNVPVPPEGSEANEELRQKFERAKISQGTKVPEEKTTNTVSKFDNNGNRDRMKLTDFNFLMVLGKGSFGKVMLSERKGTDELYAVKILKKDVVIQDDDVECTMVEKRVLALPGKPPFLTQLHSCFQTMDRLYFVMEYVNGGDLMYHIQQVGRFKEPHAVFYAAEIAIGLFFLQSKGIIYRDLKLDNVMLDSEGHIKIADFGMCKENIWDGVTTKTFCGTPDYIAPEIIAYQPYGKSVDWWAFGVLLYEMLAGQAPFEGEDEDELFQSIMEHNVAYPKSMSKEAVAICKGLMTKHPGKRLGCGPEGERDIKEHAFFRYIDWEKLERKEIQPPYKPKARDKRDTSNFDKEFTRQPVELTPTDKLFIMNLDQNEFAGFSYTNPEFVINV
Experiment [17] has the same target. The following applies: at 1 µM.
Experiment [18] deals with Protein kinase C eta type (Homo sapiens) (UniProt P24723). The following applies: at 0.1 µM.
Experiment [19] shares this target. The following applies: at 1 µM.
The target in experiment [20] is Protein kinase C gamma type (Homo sapiens) (UniProt P05129). The following applies: at 0.1 µM.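 Note: values are mean percent inhibition of PKC gamma.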

Ribosomal protein S6 kinase alpha-5 (Homo sapiens), sequence (O75582 whole entry, looked up): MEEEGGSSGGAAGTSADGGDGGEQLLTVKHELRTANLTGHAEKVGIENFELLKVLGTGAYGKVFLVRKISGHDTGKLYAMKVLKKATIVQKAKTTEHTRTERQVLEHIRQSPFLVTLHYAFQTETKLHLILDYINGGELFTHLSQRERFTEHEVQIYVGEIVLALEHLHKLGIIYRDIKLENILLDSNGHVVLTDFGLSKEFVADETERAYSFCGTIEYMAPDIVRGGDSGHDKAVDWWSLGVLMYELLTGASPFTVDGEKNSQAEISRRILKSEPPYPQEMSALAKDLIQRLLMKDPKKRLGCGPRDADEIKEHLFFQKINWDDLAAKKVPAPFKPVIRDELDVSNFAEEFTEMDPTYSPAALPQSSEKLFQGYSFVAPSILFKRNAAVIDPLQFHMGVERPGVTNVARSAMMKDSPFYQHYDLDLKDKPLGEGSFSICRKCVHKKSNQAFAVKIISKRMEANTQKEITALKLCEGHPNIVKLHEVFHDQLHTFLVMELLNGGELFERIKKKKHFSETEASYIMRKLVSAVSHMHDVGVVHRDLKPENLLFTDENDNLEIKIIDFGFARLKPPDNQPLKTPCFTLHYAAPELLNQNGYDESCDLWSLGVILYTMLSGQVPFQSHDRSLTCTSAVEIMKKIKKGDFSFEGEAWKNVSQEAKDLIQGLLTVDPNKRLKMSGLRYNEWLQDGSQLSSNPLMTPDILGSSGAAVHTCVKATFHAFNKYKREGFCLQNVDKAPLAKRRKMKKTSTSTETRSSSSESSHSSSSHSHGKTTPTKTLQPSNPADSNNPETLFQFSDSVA

`FC(F)(F)c1cccc(-c2nn3ncccc3c2-c2ccnc(Nc3ccc4c(c3)OCCO4)n2)c1`: the inhibition was 0.13% in experiment [1]; 0.81% in experiment [2]; -0.8% in experiment [3]; 1.29% in experiment [4]; 1.59% in experiment [5]; 1.24% in experiment [6]. In addition, the inhibition was 0.3% in experiment [7]; 3.51% in experiment [8]; 1.22% in experiment [9]; -0.48% in [10]; 0.71% in experiment [11]; 1.01% in experiment [12]. Also, the inhibition in experiment [13] is 2.39%; in experiment [14], 0.53%; in experiment [15], 1.32%; in experiment [16], 0.07%; in [17], -2.34%; in experiment [18] it was 2.1%. Besides, the inhibition in experiment [19] stood at 1.3%; in experiment [20], 0.03%.
Take `CCN(CC)S(=O)(=O)c1ccc(OC)c(Nc2ncc(-c3ccccc3)o2)c1`: the inhibition in experiment [1] was 1.92%; in [2], 0.2%; in experiment [3], -0.21%; in experiment [4] it was -0.04%; in experiment [5], 3.03%; in [6] it was 6.51%. Further, the inhibition in experiment [7] turned out to be 0.54%; in experiment [8], 1.06%; in experiment [9], 1.32%; in experiment [10] it was 0.49%; in experiment [11], 1.9%; in experiment [12] it was 0.79%. Besides, the inhibition in experiment [13] stood at 1.82%; in experiment [14], 0.46%; in experiment [15] it was 1.64%; in experiment [16], 1.38%; in experiment [17], 1.74%; in [18], 3.12%. For the same molecule, the values for the inhibition in experiment [19] and in [20] were 0.58% and 0.29%, respectively.
Regarding `CC(=O)NCc1cccc(C#Cc2cncnc2Nc2ccc(OCc3cccc(F)c3)c(Cl)c2)c1`, the inhibition in experiment [1] is 0.23%; in experiment [2], -0.33%; in [3], 0.09%; in experiment [4] it was 1.09%; in experiment [5], -4.98%; in [6] it was -3.7%. Further, the inhibition was 0.45% in experiment [7]; 4% in [8]; 0.26% in experiment [9]; 0.74% in [10]; 0.04% in experiment [11]; 0.53% in experiment [12]. The inhibition is 0.58% in experiment [13]; 0.2% in [14]; 1.17% in experiment [15]; -0.24% in experiment [16]; 3.27% in experiment [17]; 1.39% in experiment [18]. In addition, the inhibition was 3.4% in [19] and -0.73% in [20].
Regarding `CCCN(CCS(C)(=O)=O)Cc1ccc(-c2ccc3ncnc(Nc4ccc(OCc5cccc(F)c5)c(Cl)c4)c3c2)o1`, the inhibition is -1.08% in experiment [1]; 0.54% in experiment [2]; -0.36% in experiment [3]; 0.64% in experiment [4]; 7.14% in [5]; 6.79% in experiment [6]. Further, the inhibition in [7] turned out to be 1.76%; in experiment [8] it was 1.8%; in [9] it was 1.21%; in experiment [10], 1.92%; in [11], 1.25%; in experiment [12] it was 0.67%. Besides, the inhibition in experiment [13] turned out to be 1.36%; in experiment [14], 0.08%; in experiment [15] it was 1.04%; in experiment [16], 0.26%; in experiment [17], 0.52%; in [18], 2.45%. The inhibition in experiment [19] was 3.94%; in experiment [20] it was 1.25%.
Take `CS(=O)(=O)CCNCc1ccc(-c2ccc3ncnc(Nc4ccc(OCc5ccccc5)c(C(F)(F)F)c4)c3c2)o1`: the inhibition in experiment [1] is -6.32%; in [2], -1.92%; in experiment [3], -0.98%; in [4] it was -1.25%; in experiment [5], 8.24%; in experiment [6], 6.53%. For the same molecule, the inhibition in experiment [7] was 1.86%; in [8] it was 0.65%; in experiment [9], 1.21%; in experiment [10], 1.16%; in experiment [11] it was -0.19%; in [12] it was 1.37%. Also, the inhibition is 1.5% in experiment [13]; 0.59% in experiment [14]; 0.28% in [15]; 0.21% in [16]; 1.23% in experiment [17]; 4.55% in experiment [18]. Besides, the inhibition worked out at 5.11% in [19] and 2.66% in experiment [20].
Consider `O=C(O[C@H]1CN[C@H](C#Cc2cc3ncnc(Nc4ccc(Cc5ccccc5)cc4)c3s2)C1)N1CCOCC1`, for which the inhibition in experiment [1] is -1.95%; in experiment [2], 0.21%; in experiment [3] it was 1.54%; in experiment [4] it was 4.12%; in experiment [5], 4.51%; in experiment [6], 3.65%. For the same molecule, the inhibition in experiment [7] was 3.21%; in [8], 3.94%; in experiment [9], 1.97%; in [10], 1.38%; in experiment [11], -1.22%; in experiment [12], 4.03%. For the same molecule, the inhibition in experiment [13] turned out to be 5.91%; in experiment [14], 0.96%; in [15], 4.81%; in experiment [16], 2.02%; in experiment [17], 4.66%; in experiment [18] it was 2.47%. Moreover, the inhibition was 4.45% in experiment [19] and 4.28% in experiment [20].
